Assay results taken from PubChem BioAssay.
Values joined by “and” are separate entries in the source; they are usually repeats but may differ in a detail not shown here. Equal values may be shown once. Inconclusive results are not listed. For some assays here: Results with a measured potency or affinity are listed apart. Active and inactive are the calls of the source. Unless noted, how the calls were made is not given here.

Experiments:
[1] = polyglutamine-triggered caspase-3 activation inhibitors, cell-based (AID 1583); conditions: polyglutamine-induced caspase-3 activation, cell assay; stronger effect = higher value;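 tested at 10 µM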
[2] = suppressors of polyQ aggregation in yeast, 75Q-TubU reporter (AID 1593); conditions: Yeast 75Q polyglutamine aggregation reporter
[3] = rescue of polyQ-huntingtin neuronal dysfunction in worms, whole organism, C. elegans mechanosensory neurons, N-terminal huntingtin (AID 1599); conditions: touch response, stronger effect = higher value
[4] = inhibitors of mitochondrial cytochrome c release, biochemical, purified mitochondria (AID 1603); conditions: stronger effect = lower value;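 further: mouse liver mitochondria challenged with calcium chloride; signal normalized to the plate average as 100%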
[5] = inhibitors of polyQ protein aggregation (AID 1604); conditions: polyglutamine-induced protein aggregation inhibition assay; stronger effect = higher value; tested at 2.5 µM
[6] = enhancers of glutamate uptake in motor neurons, MN-1 cell line (AID 1612); conditions: MN-1 motor neuron cells, stronger effect = higher value;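 further: tested at 1 µM final; 0% = mean of DMSO vehicle wells on each plate; positive means more glutamate uptake than control and negative means less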
[7] = suppressors of polyglutamine aggregation in yeast, 75Q-TubH (AID 1616); conditions: S. cerevisiae 75Q-TubH polyglutamine aggregation suppression; stronger effect = higher value
[8] = reducers of polyQ inclusions in PC12 cells, cell-based, NGF-treated PC12, GFPQ80 (AID 1614); conditions: PC12 NGF-treated GFP-polyQ80 inclusion reduction;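 further: lower means fewer inclusions and 0 means no inclusions at all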
[9] = hESC survival regulators, cell-based (AID 493140); conditions: human embryonic stem cell survival screen; stronger effect = higher value;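 further: cells exposed to compounds for four days before counting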
[10] = target: ATP-dependent translocase ABCB1 (Homo sapiens) (UniProt P08183); test: MDR1 (ABCB1) efflux transporter inhibition, cell-based (AID 377; in the data active means fluorescence slope change above about 50%); conditions: MDR1-expressing cells, fluorescent substrate accumulation slope; stronger effect = higher value; concentration not given here
Chain of ATP-dependent translocase ABCB1 (Homo sapiens) (P08183 whole entry, looked up): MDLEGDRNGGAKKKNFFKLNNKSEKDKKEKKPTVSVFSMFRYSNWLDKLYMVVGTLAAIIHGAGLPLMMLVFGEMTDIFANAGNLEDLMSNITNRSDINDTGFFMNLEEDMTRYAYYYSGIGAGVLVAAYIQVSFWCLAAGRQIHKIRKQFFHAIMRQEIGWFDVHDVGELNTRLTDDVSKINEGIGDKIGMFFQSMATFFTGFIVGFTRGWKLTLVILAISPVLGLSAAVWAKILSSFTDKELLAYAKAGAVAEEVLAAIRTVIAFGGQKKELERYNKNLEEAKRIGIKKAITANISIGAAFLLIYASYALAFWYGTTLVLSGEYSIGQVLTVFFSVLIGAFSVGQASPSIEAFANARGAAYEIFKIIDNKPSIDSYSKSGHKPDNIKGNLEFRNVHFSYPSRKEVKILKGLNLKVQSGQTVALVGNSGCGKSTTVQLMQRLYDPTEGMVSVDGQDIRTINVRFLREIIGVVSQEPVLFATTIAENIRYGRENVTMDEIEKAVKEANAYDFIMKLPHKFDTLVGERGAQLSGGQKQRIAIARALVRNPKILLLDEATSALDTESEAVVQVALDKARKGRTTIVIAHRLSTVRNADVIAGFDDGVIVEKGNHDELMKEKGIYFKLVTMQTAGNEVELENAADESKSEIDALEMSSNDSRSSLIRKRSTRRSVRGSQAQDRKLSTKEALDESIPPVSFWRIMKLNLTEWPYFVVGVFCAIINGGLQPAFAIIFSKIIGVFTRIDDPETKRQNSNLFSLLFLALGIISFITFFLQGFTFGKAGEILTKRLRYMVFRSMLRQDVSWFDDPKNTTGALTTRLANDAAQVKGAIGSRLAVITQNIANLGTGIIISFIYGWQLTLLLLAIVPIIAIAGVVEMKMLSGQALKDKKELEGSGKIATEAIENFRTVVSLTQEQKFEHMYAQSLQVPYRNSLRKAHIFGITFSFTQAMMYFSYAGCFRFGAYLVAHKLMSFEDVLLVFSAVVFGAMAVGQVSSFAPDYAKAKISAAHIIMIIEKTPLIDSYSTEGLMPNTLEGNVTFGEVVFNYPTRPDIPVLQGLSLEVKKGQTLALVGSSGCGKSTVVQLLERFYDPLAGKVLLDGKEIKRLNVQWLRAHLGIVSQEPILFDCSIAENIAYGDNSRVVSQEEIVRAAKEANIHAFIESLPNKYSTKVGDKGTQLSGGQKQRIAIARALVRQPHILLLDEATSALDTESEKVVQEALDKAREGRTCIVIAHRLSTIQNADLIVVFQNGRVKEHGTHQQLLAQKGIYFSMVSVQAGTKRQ

[11] = circadian clock period modulators, cell-based, LOPAC library, luminescence reporter (AID 2774); conditions: circadian reporter cells, at 7 µM, actives lie on both sides;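 further: values are relative to mean of DMSO wells on each plate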

SMILES | inhibition [1] | score [2] | rescue above control [3] | cytochrome c release ratio [4] | inhibition of aggregation [5] | glutamate uptake change [6] | aggregation suppression score [7] | inclusion score [8] | survival [9] | fluorescence slope change [10] | period change [11]
O=C(OCc1ccccc1)c1ccccc1 | 4.26% | 0.45 | 0.5 | 1.04 | 74% | 36% | 0.363 | – | – | – | –
CCCCCCc1ccc(O)cc1O | 8.69% | 0 | -4.19 | 0.54 | 56.7% | 15.5% | -0.0012 | – | – | – | –
Cc1ccsc1/C=C/C1=NCCCN1C | 26.5% | 0.99 | -7.31 | 0.66 | 25.5% | 1.68% | 1.28 | 2 | 20.3 (inactive) | – | –
COc1cc(NS(=O)(=O)c2ccc(N)cc2)ncn1 | -4.01% | 1.09 | 33.1 | 0.96 | 88.9% | 2.45% | 1.2 | 2 | 3.67 (inactive) | – | –
Nc1ccc(C(=O)NCC(=O)O)cc1 | 5.11% | 1.21 | 11.2 | 1.41 | 83.6% | -9.5% | 1.33 | 2 | 1.83 (inactive) | – | –
CC(C)NCC(O)c1ccc2ccccc2c1 (configuration not stated) | 0.74% | 1.15 | -8.05 | 0.68 | 88% | 6.56% | 0.983 | 2 | 5.67 (inactive) | – | –
CN1C(C(=O)Nc2ccccn2)=C(O)c2sccc2S1(=O)=O | -15.4% | 0.84 | -5.04 | 1.03 | 69.7% | -15.9% | 0.632 | 2 | 5.08 (inactive) | – | –
NC(N)=NS(=O)(=O)c1ccc(N)cc1 | -31.1% | 1.49 | -3.67 | 1.37 | 93.6% | 5.91% | 1.54 | 2 | 11.5 (inactive) | – | –
CCN(CC)CCOC(=O)C(c1ccccc1)c1ccccc1 | 11.6% | 0.88 | 8.76 | 1.09 | 66.7% | 15.8% | 0.888 | 2 | 11.2 (inactive) | – | –
Cc1cc(NC(=O)C2=C(O)c3ccccc3S(=O)(=O)N2C)no1 | 49.9% | 0.18 | -11.8 | 1.04 | 72.2% | 11.8% | -0.565 | 2 | 12.4 (inactive) | – | –
CCN(CC)CCNC(=O)COc1ccc(OC)cc1 | 62% | 1.13 | -1.97 | 0.98 | 72.2% | 0.53% | 1.23 | 2 | 49.8 (inactive) | – | –
COc1cc(C(=O)NCc2ccc(OCCN(C)C)cc2)cc(OC)c1OC | 17.1% | 1.06 | -0.31 | 0.61 | 75.6% | 0.14% | 0.824 | 2 | 15.8 (inactive) | – | –
Cn1c([N+](=O)[O-])cnc1COC(N)=O | -0.12% | 1.29 | 8.28 | 0.98 | 44.8% | 17% | 1.36 | 2 | 19.5 (inactive) | – | –
O=C1OC(c2ccc(O)cc2)(c2ccc(O)cc2)c2ccccc21 | -3.42% | 1.29 | 8.67 | 4.22 | 70.1% | -16.5% | 1.31 | – | – | – | –
C[n+]1ccccc1/C=N/O | 17.5% | 1.27 | 6.93 | 1.18 | 91.3% | -3.95% | 1.54 | 2 | 5.75 (inactive) | – | –
CN(C)CCOC(=O)C(c1ccccc1)C1(O)CCCC1 (configuration not stated) | -1.25% | 1.17 | -1.73 | 0.87 | 90.7% | -0.32% | 1.32 | 2 | 12.5 (inactive) | – | –
Cc1cc(CC(=O)O)n(C)c1C(=O)c1ccc(Cl)cc1 | -20.4% | 0.85 | 20.8 | 0.92 | 83.3% | -4.24% | 0.565 | 2 | 3.5 (inactive) | – | –
CCCc1ncc(C[n+]2ccccc2C)c(N)n1 | -2.36% | 1.6 | -0.43 | 0.95 | 84.8% | 5.76% | 0.986 | 1.5 | 8.58 (inactive) | – | –
Cc1cc(-c2ccccc2)nnc1NCCN1CCOCC1 | 7.39% | 1.28 | 5.33 | 1.03 | 66.7% | 4.73% | 1.11 | 1 | 17.2 (inactive) | – | –
Cc1oncc1C(=O)Nc1ccc(C(F)(F)F)cc1 | -21.8% | 0.42 | -2.16 | 1.42 | 51% | 8.42% | 0.133 | – | 6.08 (inactive) | 12.9% (inactive) | 0.35 h (inactive)
CCOC(=O)C(C)(C)Oc1ccc(Cl)cc1 | 24.9% and 18.3% | 0.66 and 0.84 | -9.07 and 5.03 | 0.65 and 0.84 | 70.5% and -5.88% | -11.1% and 6.19% | 0.624 and 0.92 | – | 82.4 (inactive) | – | -0.13 h (inactive)
COc1ccc(CCN2CCC(Nc3nc4ccccc4n3Cc3ccc(F)cc3)CC2)cc1 | 17.9% | 1.54 | 0 | 0.61 | -3.03% | 31.2% | 1.26 | – | 1.58 (inactive) | 189% (active) | –
COc1ccc(C(=O)c2ccccc2)c(O)c1 | 16.9% | 0.23 | 9.82 | 1.17 | 35% | 5.28% | 0.225 | – | 3.25 (inactive) | – | –
CN1CCN2c3ccccc3Cc3ccccc3C2C1 (configuration not stated) | -9.95% | 1.13 | 36.1 | 0.7 | 60.7% | 12.1% | 1.3 | – | 11.2 (inactive) | 67.1% (active) | 0.145 h (inactive)
CN1CCC[C@@H]1CCO[C@](C)(c1ccccc1)c1ccc(Cl)cc1 | 2.42% | 1.25 | 0 | 1.13 | 76.2% | 65.2% | 0.9 | – | 6.33 (inactive) | 188% (active) | –
C1CCC(C(CC2CCCCN2)C2CCCCC2)CC1 (configuration not stated) | 57.7% | 0.35 | -18 | 1.56 | 83.1% | -10.9% | 0.885 | – | 6 (inactive) | 352% (active) | –
Cc1cc(N)c2ccccc2[n+]1CCCCCCCCCC[n+]1c(C)cc(N)c2ccccc21 | -13.3% | 0.06 | -0.23 | 6.78 | 43.1% | 12.9% | 0.0487 | – | 0.167 (inactive) | 97.9% (active) | 0.12 h (inactive)
Cc1nc2sccn2c(=O)c1CCN1CCC(=C(c2ccc(F)cc2)c2ccc(F)cc2)CC1 | -6.39% | 1.46 | 0 | 0.36 | 7.32% | 29.6% | 1.39 | – | – | – | 0.08 h (inactive)
CC(CN(C)C)CN1c2ccccc2CCc2ccccc21 (configuration not stated) | 11.6% | 1.5 | -11.6 | 0.94 | 23.8% | 14.6% | 1.32 | – | 2.17 (inactive) | 61.2% (active) | -0.085 h (inactive)
